Data on 38 compounds can be found in the supplement of paper PMC8975748.

Structures can show the parent of a compound that is named as a salt.

The test system of one test is Saccharomyces cerevisiae BY4741 SeMeCo community. Kind of test: z-score of subpopulation abundance vs DMSO median, subpopulation auxotrophic for HUM; higher = larger share of this subpopulation than in DMSO controls. Particulars: 10 µM; 24 h; SM minimal medium; subpopulation (auxotrophy): HUM. A digest of the protocol: (§1)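 A Saccharomyces cerevisiae BY4741 community carried four plasmids, each restoring one auxotrophy and encoding a distinct fluorescent protein. It was pre-grown overnight to OD600 1.0, diluted to 0.3, and 70 µl was added to 384-well plates acoustically predosed with library drugs (10 µM final), then grown 24 h in minimal SM medium. Cells were paraformaldehyde-fixed and imaged by automated confocal microscopy, with single-auxotroph fluorescent strains setting thresholds and autofluorescence correction. Each subpopulation's abundance was scored as a z-score against the vehicle-well median.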
In the case of `CN(C)CCN1C(=O)c2cccc3cc(N)cc(c23)C1=O` [Amonafide], the “z-score of subpopulation abundance” value was -0.09.
With `c1ccc(-c2ccc(C(c3ccccc3)n3ccnc3)cc2)cc1` (centres undefined) [Bifonazole], the “z-score of subpopulation abundance” value is 0.21.
As to `CO/N=C(\C(=O)N[C@@H]1C(=O)N2C(C(=O)O)=C(Cn3ccc(=N)n3CCO)CS[C@H]12)c1csc(N)n1` [Cefoselis Sulfate], the “z-score of subpopulation abundance” value worked out at 0.02.
Still for that read-out and setting: under `OC(CCN1CCCCC1)(c1ccccc1)C1CCCCC1` (centres undefined) [Trihexyphenidyl hydrochloride] stands -0.31.

The next test shares this test system. Briefly: z-score of subpopulation abundance vs DMSO median, subpopulation auxotrophic for LUM; higher = larger share of this subpopulation than in DMSO controls. The note with it: 10 µM; 24 h; SM minimal medium; subpopulation (auxotrophy): LUM. A digest of the protocol:
as §1
With `C#CCN[C@@H]1CCc2ccccc21` [Rasagiline Mesylate], the “z-score of subpopulation abundance” value was 0.19.
For `CCCCCOc1ccc(-c2ccc(-c3ccc(C(=O)N[C@H]4C[C@@H](O)[C@@H](O)NC(=O)[C@@H]5[C@@H](O)[C@@H](C)CN5C(=O)[C@H]([C@@H](C)O)NC(=O)[C@H]([C@H](O)[C@@H](O)c5ccc(O)cc5)NC(=O)[C@@H]5C[C@@H](O)CN5C(=O)[C@H]([C@@H](C)O)NC4=O)cc3)cc2)cc1`, the “z-score of subpopulation abundance” value came to 9.08.
Turning to `COc1cc2c(cc1OC)[C@@H]1Cc3ccc(OC)c(OC)c3CN1CC2` [Rotundine], the “z-score of subpopulation abundance” value was -0.04.
Turning to `C[C@H](NCc1ccc(OCc2cccc(F)c2)cc1)C(N)=O` [Safinamide], the “z-score of subpopulation abundance” value worked out at 0.42.
With `CC1(C)S[C@@H]2[C@H](NC(=O)COc3ccccc3)C(=O)N2[C@H]1C(=O)O` [Penicillin V potassium salt], the “z-score of subpopulation abundance” value is -0.32.
Regarding `CN(C)CCc1c[nH]c2ccc(CS(=O)(=O)N3CCCC3)cc12` [Almotriptan Malate], the “z-score of subpopulation abundance” value is -0.23.
For the compound `Cc1cccc(C)c1NC(=O)C1CCCCN1C` (centres undefined) [Mepivacaine], the “z-score of subpopulation abundance” value stood at 0.08.
Take `CC1=C(CC(=O)O)c2cc(F)ccc2/C1=C\c1ccc([S+](C)[O-])cc1` (centres undefined) [Sulindac]: the “z-score of subpopulation abundance” value stood at 0.36.
For `C#C[C@]1(O)CC[C@H]2[C@@H]3CCC4=CCCC[C@@H]4[C@H]3CC[C@@]21C` [Lynestrenol], the “z-score of subpopulation abundance” value was -0.41.
In the case of `CN(C)CCCN1c2ccccc2Sc2ccc(Cl)cc21` [Chlorpromazine HCl], the “z-score of subpopulation abundance” value was determined as 0.52.
As to `NC(=O)N1c2ccccc2C=Cc2ccccc21` [Carbamazepine], the “z-score of subpopulation abundance” value was determined as 0.24.
Regarding `CC(=O)OCC(CCn1cnc2cnc(N)nc21)COC(C)=O` [Famciclovir], the “z-score of subpopulation abundance” value is -0.18.
The same measure, in the same setting: under `C[C@@H]1CC(=O)NN=C1c1ccc(NN=C(C#N)C#N)cc1` [Levosimendan] stands -0.29; under `N[C@@H](CCC(=O)O)C(=O)O` [(S)-Glutamic acid], -0.99; under `c1cnc2cc3c(cc2n1)[C@@H]1CNC[C@H]3C1` [Varenicline Tartrate], -0.39.
Regarding `CCCCCCCCCCCCCCCC[N+](C)(C)C` [Cetrimonium Bromide (CTAB)], the “z-score of subpopulation abundance” value amounted to 20.6.
With `C#C[C@]1(O)CC[C@H]2[C@@H]3CCC4=CCCC[C@@H]4[C@H]3C(=C)C[C@@]21CC` [Desogestrel], the “z-score of subpopulation abundance” value was -0.72.
Consider `C=CC[N+]1([C@H]2C[C@H]3[C@@H]4CC[C@H]5C[C@H](O)[C@@H](N6CCOCC6)C[C@]5(C)[C@H]4CC[C@]3(C)[C@H]2OC(C)=O)CCCC1` [Rocuronium Bromide], for which the “z-score of subpopulation abundance” value is -0.48.
On the same count and under the same terms, under `N#CC(c1ccc(Cl)cc1)c1c(Cl)cc(-n2ncc(=O)[nH]c2=O)cc1Cl` (centres undefined) [Diclazuril] stands -0.7; under `CN(C/C=C/C#CC(C)(C)C)Cc1cccc2ccccc12` [Terbinafine HCl], 0.47.
The same measure, in the same setting: the figure for `CC/C(=C(\c1ccccc1)c1ccc(OCCN(C)C)cc1)c1ccccc1` [Tamoxifen] is 0.23.
As to `COC(=O)C1=C(C)NC(C)=C(C(=O)OCCN2CCN(C(c3ccccc3)c3ccccc3)CC2)C1c1cccc([N+](=O)[O-])c1` (centres undefined) [Manidipine 2HCl], the “z-score of subpopulation abundance” value was 0.89.
As to `CCC(C)(Oc1ccc(C2(c3ccc(OC(C)(CC)C(=O)O)cc3)CCCCC2)cc1)C(=O)O` (centres undefined) [Clinofibrate], the “z-score of subpopulation abundance” value is -1.09.
Turning to `O=C1CCc2ccc(OCCCCN3CCN(c4cccc(Cl)c4Cl)CC3)cc2N1` [Aripiprazole], the “z-score of subpopulation abundance” value is 1.32.
In the case of `O=C(O)C[C@H](O)C[C@H](O)/C=C/c1c(C2CC2)nc2ccccc2c1-c1ccc(F)cc1` [Pitavastatin Calcium], the “z-score of subpopulation abundance” value stood at 1.38.
Still for that read-out and setting: under `CN(C)CCN1C(=O)c2cccc3cc(N)cc(c23)C1=O` [Amonafide] stands 0.44; under `c1ccc(-c2ccc(C(c3ccccc3)n3ccnc3)cc2)cc1` (centres undefined) [Bifonazole], 0.94; under `CO/N=C(\C(=O)N[C@@H]1C(=O)N2C(C(=O)O)=C(Cn3ccc(=N)n3CCO)CS[C@H]12)c1csc(N)n1` [Cefoselis Sulfate], -0.44.
The same measure, in the same setting: under `OC(CCN1CCCCC1)(c1ccccc1)C1CCCCC1` (centres undefined) [Trihexyphenidyl hydrochloride] stands 0.73; under `C[C@H](NCc1ccc(OCc2cccc(F)c2)cc1)C(N)=O` [Safinamide Mesylate], 0.24.

The test system is the same in the next test. Briefly: z-score of subpopulation abundance vs DMSO median, subpopulation auxotrophic for HLUM; higher = larger share of this subpopulation than in DMSO controls. The note with it: 10 µM; 24 h; SM minimal medium; subpopulation (auxotrophy): HLUM. A digest of the protocol: as §1
For `C#CCN[C@@H]1CCc2ccccc21` [Rasagiline Mesylate], the “z-score of subpopulation abundance” value is 0.44.
On the same count and under the same terms, under `OCc1ccccc1O[C@@H]1O[C@H](CO)[C@@H](O)[C@H](O)[C@H]1O` [Salicin] stands -0.11.
Take `CCCCCOc1ccc(-c2ccc(-c3ccc(C(=O)N[C@H]4C[C@@H](O)[C@@H](O)NC(=O)[C@@H]5[C@@H](O)[C@@H](C)CN5C(=O)[C@H]([C@@H](C)O)NC(=O)[C@H]([C@H](O)[C@@H](O)c5ccc(O)cc5)NC(=O)[C@@H]5C[C@@H](O)CN5C(=O)[C@H]([C@@H](C)O)NC4=O)cc3)cc2)cc1`: the “z-score of subpopulation abundance” value is 76.
Turning to `COc1cc2c(cc1OC)[C@@H]1Cc3ccc(OC)c(OC)c3CN1CC2` [Rotundine], the “z-score of subpopulation abundance” value is 0.13.
Same read-out and setting: the figure for `C[C@H](NCc1ccc(OCc2cccc(F)c2)cc1)C(N)=O` [Safinamide] is 0.95.
In the case of `CC1(C)S[C@@H]2[C@H](NC(=O)COc3ccccc3)C(=O)N2[C@H]1C(=O)O` [Penicillin V potassium salt], the “z-score of subpopulation abundance” value is -1.08.
As to `CC[C@H]1OC(=O)C[C@@H](O)[C@H](C)[C@@H](O[C@@H]2O[C@H](C)[C@@H](O[C@H]3C[C@@](C)(O)[C@@H](O)[C@H](C)O3)[C@H](N(C)C)[C@H]2O)[C@@H](CC=O)C[C@@H](C)C(=O)/C=C/C(C)=C/[C@@H]1CO[C@@H]1O[C@H](C)[C@@H](O)[C@@H](OC)[C@H]1OC` [Tylosin], the “z-score of subpopulation abundance” value is 0.01.
`C[N+]1(C)[C@@H]2C[C@@H](OC(=O)C(O)(c3cccs3)c3cccs3)C[C@H]1[C@@H]1O[C@@H]12` [Tiotropium Bromide hydrate]: the “z-score of subpopulation abundance” value is -0.81.
With `CN(C)CCc1c[nH]c2ccc(CS(=O)(=O)N3CCCC3)cc12` [Almotriptan Malate], the “z-score of subpopulation abundance” value was -0.37.
For the compound `CCC(=O)NS(=O)(=O)c1ccc(-c2c(-c3ccccc3)noc2C)cc1` [Parecoxib Sodium], the “z-score of subpopulation abundance” value came to 0.78.
`Cc1cccc(C)c1NC(=O)C1CCCCN1C` (centres undefined) [Mepivacaine]: the “z-score of subpopulation abundance” value was -0.41.
As to `CC1=C(CC(=O)O)c2cc(F)ccc2/C1=C\c1ccc([S+](C)[O-])cc1` (centres undefined) [Sulindac], the “z-score of subpopulation abundance” value was -0.02.
On to `C#C[C@]1(O)CC[C@H]2[C@@H]3CCC4=CCCC[C@@H]4[C@H]3CC[C@@]21C` [Lynestrenol], for which the “z-score of subpopulation abundance” value is -0.6.
Still for that read-out and setting: the figure for `CN(C)CCCN1c2ccccc2Sc2ccc(Cl)cc21` [Chlorpromazine HCl] is 0.29; for `NC(=O)N1c2ccccc2C=Cc2ccccc21` [Carbamazepine] it is -0.25; for `CC(=O)OCC(CCn1cnc2cnc(N)nc21)COC(C)=O` [Famciclovir] it is 1.06.
As for `C[C@@H]1CC(=O)NN=C1c1ccc(NN=C(C#N)C#N)cc1` [Levosimendan], the “z-score of subpopulation abundance” value is -0.43.
As to `N[C@@H](CCC(=O)O)C(=O)O` [(S)-Glutamic acid], the “z-score of subpopulation abundance” value is 0.06.
For `NC[C@@H]1O[C@H](O[C@H]2[C@@H](O)[C@H](O[C@@H]3[C@@H](O)[C@H](N)C[C@H](N)[C@H]3O[C@H]3O[C@H](CN)[C@@H](O)[C@H](O)[C@H]3N)O[C@@H]2CO)[C@H](N)[C@@H](O)[C@@H]1O` [Neomycin sulfate], the “z-score of subpopulation abundance” value was determined as 0.16.
For `C#CCC(Cc1cnc2nc(N)nc(N)c2n1)c1ccc(C(=O)N[C@@H](CCC(=O)O)C(=O)O)cc1` (some centres undefined) [Pralatrexate], the “z-score of subpopulation abundance” value came to 1.08.
Regarding `C#C[C@]1(O)CC[C@H]2[C@@H]3CCC4=CCCC[C@@H]4[C@H]3C(=C)C[C@@]21CC` [Desogestrel], the “z-score of subpopulation abundance” value was -0.48.
With `C=CC[N+]1([C@H]2C[C@H]3[C@@H]4CC[C@H]5C[C@H](O)[C@@H](N6CCOCC6)C[C@]5(C)[C@H]4CC[C@]3(C)[C@H]2OC(C)=O)CCCC1` [Rocuronium Bromide], the “z-score of subpopulation abundance” value is -0.49.
Take `N#CC(c1ccc(Cl)cc1)c1c(Cl)cc(-n2ncc(=O)[nH]c2=O)cc1Cl` (centres undefined) [Diclazuril]: the “z-score of subpopulation abundance” value came to 0.35.
Turning to `COCCCN1CCC(NC(=O)c2cc(Cl)c(N)c3c2OCC3)CC1` [Prucalopride], the “z-score of subpopulation abundance” value is -0.34.
Take `CN(C/C=C/C#CC(C)(C)C)Cc1cccc2ccccc12` [Terbinafine HCl]: the “z-score of subpopulation abundance” value was 1.
`CC1(C)[C@H](C(=O)O)N2C(=O)C[C@H]2S1(=O)=O` [Sulbactam sodium]: the “z-score of subpopulation abundance” value worked out at 0.51.
For the compound `CC/C(=C(\c1ccccc1)c1ccc(OCCN(C)C)cc1)c1ccccc1` [Tamoxifen], the “z-score of subpopulation abundance” value is 0.09.
`COC(=O)C1=C(C)NC(C)=C(C(=O)OCCN2CCN(C(c3ccccc3)c3ccccc3)CC2)C1c1cccc([N+](=O)[O-])c1` (centres undefined) [Manidipine 2HCl]: the “z-score of subpopulation abundance” value stood at 0.77.
As to `CCC(C)(Oc1ccc(C2(c3ccc(OC(C)(CC)C(=O)O)cc3)CCCCC2)cc1)C(=O)O` (centres undefined) [Clinofibrate], the “z-score of subpopulation abundance” value was found to be 0.45.
Take `O=C1CCc2ccc(OCCCCN3CCN(c4cccc(Cl)c4Cl)CC3)cc2N1` [Aripiprazole]: the “z-score of subpopulation abundance” value came to 0.56.
For the compound `O=C(O)C[C@H](O)C[C@H](O)/C=C/c1c(C2CC2)nc2ccccc2c1-c1ccc(F)cc1` [Pitavastatin Calcium], the “z-score of subpopulation abundance” value is 1.55.
The same measure, in the same setting: the figure for `CN(C)CCN1C(=O)c2cccc3cc(N)cc(c23)C1=O` [Amonafide] is -0.08; for `c1ccc(-c2ccc(C(c3ccccc3)n3ccnc3)cc2)cc1` (centres undefined) [Bifonazole] it is 2.46; for `CO/N=C(\C(=O)N[C@@H]1C(=O)N2C(C(=O)O)=C(Cn3ccc(=N)n3CCO)CS[C@H]12)c1csc(N)n1` [Cefoselis Sulfate] it is -0.64.
In the case of `OC(CCN1CCCCC1)(c1ccccc1)C1CCCCC1` (centres undefined) [Trihexyphenidyl hydrochloride], the “z-score of subpopulation abundance” value was -0.13.
